Data: PubChem BioAssay (NCI)
“And” between values parts separate entries of the source, which are not always exact repeats. Equal entries are not always repeated. The panel holds about 83,000 compounds, 20% with a hit somewhere; the sample as a whole holds those more often.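 In brief: 96-well plates, 48 h treatment, single concentration, percent growth endpoint.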 The source made the active and inactive calls. The calls were made as follows: active = growth percent below 10; inactive = the rest.

Tests used:
Assay in all cases: NCI-60 one-dose screen, 48 h (100 = growth as untreated, 0 = no growth, -100 = all killed)
MCF7 breast = details: 10 µM unless noted
MOLT-4 leukemia = details: 10 µM
SR leukemia = details: 10 µM
OVCAR-8 ovarian = details: 10 µM
OVCAR-5 ovarian = details: 10 µM
SK-OV-3 ovarian = details: 10 µM
IGROV1 ovarian = details: 10 µM
OVCAR-3 ovarian = details: 10 µM
HS 578T breast = details: 10 µM
NCI/ADR-RES ovarian = details: 10 µM
T-47D breast = details: 10 µM
MDA-MB-435 melanoma = details: 10 µM
SW-620 colon = details: 10 µM
HCT-116 colon = details: 10 µM
HCC-2998 colon = details: 10 µM
KM12 colon = details: 10 µM
RPMI-8226 leukemia = details: 10 µM
OVCAR-4 ovarian = details: 10 µM
BT-549 breast = details: 10 µM

SMILES	growth (MCF7 breast)	growth (MOLT-4 leukemia)	growth (SR leukemia)	growth (OVCAR-8 ovarian)	growth (OVCAR-5 ovarian)	growth (SK-OV-3 ovarian)	growth (IGROV1 ovarian)	growth (OVCAR-3 ovarian)	growth (HS 578T breast)	growth (NCI/ADR-RES ovarian)	growth (T-47D breast)	growth (MDA-MB-435 melanoma)	growth (SW-620 colon)	growth (HCT-116 colon)	growth (HCC-2998 colon)	growth (KM12 colon)	growth (RPMI-8226 leukemia)	growth (OVCAR-4 ovarian)	growth (BT-549 breast)
COc1cc2c3cc1Oc1c(OC)c(OC)cc4c1C(Cc1ccc(cc1)Oc1cc(ccc1O)CC3N(C)CC2)N(C)CC4 (stereo not given)	33.8% [100 µM] (inactive) and -96.4% [100 µM] (active)	–	–	–	–	–	–	–	–	–	–	–	–	–	–	–	–	–	–
COc1ccccc1/C=C/[N+](=O)[O-]	28.8% (inactive)	53.3% (inactive)	-11.9% (active)	63.3% (inactive)	85.6% (inactive)	113% (inactive)	53% (inactive)	49.9% (inactive)	79% (inactive)	91.4% (inactive)	50.7% (inactive)	39.3% (inactive)	58.8% (inactive)	36.2% (inactive)	88.7% (inactive)	65.9% (inactive)	–	–	–
CC[C@@]1(O)C[C@H](OC2CC(N(C)C)C(O)C(C)O2)c2c(cc3c(c2O)C(=O)c2c(O)ccc(O)c2C3=O)[C@H]1C(=O)OC (stereo not given in full)	-39.6% (active)	-19.5% (active)	-18.2% (active)	–	-87% (active)	-68.9% (active)	-68.3% (active)	-41.6% (active)	–	-64.1% (active)	-42% (active)	-95.7% (active)	-90.5% (active)	-70.5% (active)	–	-58.1% (active)	-32.6% (active)	-44.2% (active)	-80.2% (active)
Cc1ccc(NC(=O)CBr)cc1	–	98.4% (inactive)	89.5% (inactive)	–	109% (inactive)	86.1% (inactive)	–	112% (inactive)	107% (inactive)	106% (inactive)	98.5% (inactive)	102% (inactive)	92.8% (inactive)	106% (inactive)	113% (inactive)	109% (inactive)	102% (inactive)	102% (inactive)	–
CCOP(=O)(OCC)/C(C#N)=C/c1ccc(Br)cc1	92% (inactive)	92% (inactive)	–	100% (inactive)	90.7% (inactive)	97.4% (inactive)	–	112% (inactive)	100% (inactive)	107% (inactive)	–	104% (inactive)	105% (inactive)	101% (inactive)	102% (inactive)	109% (inactive)	54.9% (inactive)	98.4% (inactive)	–
C#CC1(O)CCC(C(C)(C)C)CC1 (stereo not given)	99% (inactive)	114% (inactive)	113% (inactive)	95.5% (inactive)	105% (inactive)	119% (inactive)	–	103% (inactive)	–	106% (inactive)	–	89.8% (inactive)	106% (inactive)	108% (inactive)	–	100% (inactive)	102% (inactive)	116% (inactive)	122% (inactive)
COC12c3c(C)cc(O)c4c(=O)occ(c34)C(=O)C1C13COC(=O)c4c(O)cc(C)c(c41)C(=O)C2C3OC(C)=O (stereo not given)	–	102% (inactive)	92.4% (inactive)	105% (inactive)	91.4% (inactive)	93.4% (inactive)	–	105% (inactive)	112% (inactive)	97.1% (inactive)	–	173% (inactive)	99.7% (inactive)	99.1% (inactive)	97.3% (inactive)	103% (inactive)	90.6% (inactive)	100% (inactive)	–
C[C@]12CC[C@H]3[C@@H](CCC4=CC(=O)CC[C@@H]43)[C@@H]1CC[C@@H]2OC(=O)N(CCCl)N=O	–	12.8% (inactive)	–	54.3% (inactive)	108% (inactive)	46.7% (inactive)	-2.36% (active)	89.9% (inactive)	69.7% (inactive)	49% (inactive)	54.2% (inactive)	68.5% (inactive)	52.5% (inactive)	51.7% (inactive)	58.1% (inactive)	28.2% (inactive)	5.42% (active)	84.8% (inactive)	66.6% (inactive)
Oc1c(Cl)cc(Cl)c2ccccc12.[Cu+2]	–	70.7% (inactive)	31.4% (inactive)	83% (inactive)	127% (inactive)	87.2% (inactive)	74.8% (inactive)	79.7% (inactive)	88.9% (inactive)	91.9% (inactive)	–	-83.4% (active)	88.3% (inactive)	71.8% (inactive)	86% (inactive)	98.9% (inactive)	–	55.8% (inactive)	–
COC(C(=O)C(O)C(C)O)C1Cc2cc3cc(OC4CC(OC(C)=O)C(OC5CC(O)C(OC)C(C)O5)C(C)O4)cc(O)c3c(O)c2C(=O)C1OC1CC(OC2CC(OC3CC(C)(O)C(OC(=O)C(C)C)C(C)O3)C(O)C(C)O2)C(O)C(C)O1 (stereo not given)	1.47% (active)	-25.4% (active)	-23.4% (active)	–	-43.5% (active)	9.37% (active)	-39.4% (active)	-4.25% (active)	–	47.4% (inactive)	–	-89.4% (active)	-12% (active)	-40.2% (active)	-94.4% (active)	-10.4% (active)	-32.4% (active)	-0.721% (active)	-74.8% (active)
CC[C@@H](C)[C@@H]1NC(=O)C(NC(=O)C(CC(C)C)N(C)C(=O)C2CCCN2C(=O)C(C)O)C(C)OC(=O)C(Cc2ccc(OC)cc2)N(C)C(=O)C2CCCN2C(=O)C(CC(C)C)NC(=O)C(C)C(=O)C(C(C)C)OC(=O)C[C@H]1O (stereo not given in full)	-27.7% (active)	-15.8% (active)	1.46% (active)	–	-71.8% (active)	-38.5% (active)	-40.4% (active)	-39.6% (active)	–	-43.2% (active)	–	-91.8% (active)	-45.5% (active)	-28.8% (active)	–	-49.8% (active)	-27.5% (active)	-30.8% (active)	–
